Values joined by “and” are separate entries in the source; they are usually repeats but may differ in a detail not shown here. Equal entries are not always repeated. Inconclusive results are not listed. Where a call stands in place of a potency, no number is given. Some structures have more than one record in an assay (separate samples or runs), and their calls can disagree. Active and inactive are the calls of the source. The call rests on the fitted dose curve; in most records, active means well fitted activation curve with a large enough effect in the repeat runs; inconclusive means weak or mixed curves; inactive means no such curve, though single readings can be large or run the other way. Positions of bridges follow the written chain, without caps; N, C: chain ends. Non-standard residues stand in square brackets, D forms with d. Residues, ends and D or L forms follow the SMILES beside them. *: point of attachment. Dab(CH2SO3H) = N[C@@H](CCNCS(=O)(=O)O)C(=O)O; X3 = CC[C@@H](C)CCCCC(=O)*; Dab = NCC[C@H](N)C(=O)O
molecular target: Nuclear receptor subfamily 1 group I member 2 (Homo sapiens) (UniProt O75469); test: CYP3A4 induction through human pregnane X receptor (PXR) by small molecules, qHTS assay (AID 1346984); conditions: DPX-2 HepG2 PXR, CYP3A4-luciferin luminescence, 24 h; series mostly up to 46.1 µM; further: nearly all actives have a fitted effect of over 40% in size
From the text: National Center for Advancing Translational Sciences [NCATS]
NIH Chemical Genomics Center [NCGC]
U.S. Environmental Protection Agency [EPA]
National Institutes of Environmental Health Sciences [NIEHS]
National Toxicology Program [NTP]
The Pregnane X receptor (PXR), a ligand activated nuclear receptor plays a critical role in the regulation of genes involved in drug metabolism and transporters. Activation of PXR is responsible for unwanted adverse drug reactions. PXR binds xenobiotics and when compounds interact with PXR enhances the expression of CYP3A genes. Identifying the compounds with the potential for PXR activation and CYP3A4 induction can be of importance in improving the efficacy of drugs with less toxicity and avoiding drug-drug interactions.
DPX-2 (Puracyp, Inc.) cell lines, used for screening against human PXR activation has HepG2 cells co-transfected with a PXR response element and a luciferase construct containing CYP3A4 promoter. Increase in luciferase activity can be used to identify the compounds that cause the induction of CYP3A4.
DPX-2 cells were dispensed at 2,000 cells per well in 5uL of assay medium into white, solid-bottom 1536-well plates using a Multidrop Combi dispenser (Thermo Scientific). The assay plates were incubated at 37C for 5hr before transferring 23nL of test compounds dissolved in DMSO and positive control via Pintool station (Wako). The assay plates were incubated at 37C for 24hr. After 24hr compound treatment, 1uL of 3uM (final concentration) P450 substrate (P450-Glo CYP3A4 screening system with Luciferin-IPA, Promega) was added by a Flying Reagent Dispenser (FRD, Aurora Discovery). The assay plates were incubated for 3hr at 37C. Then 5ul One-Glo assay reagent (Promega) was added to each plate by an FRD and following 30 min incubation at room temperature, luciferase activity was quantified on a ViewLux plate reader (Perkin Elmer).
Potency means the concentration at half of the fitted maximal effect.

Row | Compound | Potency
1 | CNC(=O)C[C@@H](N)C(=O)N[C@@H](C(=O)N[C@@H]1C(=O)N2[C@@H]1SC(C)(C)[C@@H]2C(=O)O)c1ccc(O)cc1 | inactive
2 | CCCCC[C@H](O)/C=C/[C@@H]1[C@@H](C/C=C\CCCC(=O)O)[C@@H](O)C[C@H]1O | inactive
3 | CO[C@H]1C[C@H](O[C@H]2[C@H](C)[C@@H](O[C@@H]3O[C@H](C)C[C@H](N(C)C)[C@H]3O)[C@@H](C)C[C@]3(CO3)C(=O)[C@H](C)[C@@H](O)[C@@H](C)[C@@H](C)OC(=O)[C@@H]2C)O[C@@H](C)[C@@H]1O | inactive
4 | CCOc1ccc(NC(=S)Nc2ccc(OCC)cc2)cc1 | inactive
5 | CC[C@H]1OC(=O)[C@H](C)C(=O)[C@H](C)[C@@H](O[C@@H]2O[C@H](C)C[C@H](N(C)C)[C@H]2O)[C@](C)(OC)C[C@@H](C)C(=O)[C@H](C)[C@H]2N(CCCCn3cnc(-c4cccnc4)c3)C(=O)O[C@]12C | inactive and 501 nM (active)
6 | C[C@@H]1C(=O)NC2=Nc3cccc(Cl)c3CN21 | inactive
7 | CC(C)c1ncc([N+](=O)[O-])n1C | inactive
8 | CCN(CC)CC#CCOC(=O)C(O)(c1ccccc1)C1CCCCC1 (stereo not given) | 8.91 µM (active)
9 | Cc1c(O)c(=O)ccn1C | inactive
10 | NC(=O)C1c2ccccc2CCc2ccccc21 | inactive
11 | CC/C(=C(/CC)c1ccc(OP(=O)(O)O)cc1)c1ccc(OP(=O)(O)O)cc1 | inactive
12 | C[Se]CC[C@H](N)C(=O)O | inactive
13 | c1ccc(-n2cnnn2)cc1 | inactive
14 | CC1(C)C[C@@H]1C(=O)N/C(=C\CCCCSC[C@H](N)C(=O)O)C(=O)O | inactive
15 | C=C1[C@H](CO)[C@@H](O)C[C@@H]1n1cnc2c(=O)[nH]c(N)nc21 | inactive
16 | CC[C@H]1OC(=O)C[C@@H](O)[C@H](C)[C@@H](O[C@@H]2O[C@H](C)[C@@H](O[C@H]3C[C@@](C)(O)[C@@H](O)[C@H](C)O3)[C@H](N(C)C)[C@H]2O)[C@@H](CC=O)C[C@@H](C)C(=O)/C=C/C(C)=C/[C@@H]1CO[C@@H]1O[C@H](C)[C@@H](O)[C@@H](OC)[C@H]1OC | inactive
17 | COC1[C@@H](O[C@@H]2O[C@H](C)[C@@H](O[C@H]3C[C@@](C)(O)[C@H](OC(=O)CC(C)C)[C@H](C)O3)[C@H](N(C)C)[C@H]2O)[C@@H](CC=O)C[C@@H](C)[C@@H](O)/C=C/C=C/C[C@@H](C)OC(=O)C[C@H]1OC(C)=O (stereo not given in full) | inactive
18 | CN[C@H](CC(C)C)C(=O)N[C@H]1C(=O)N[C@@H](CC(N)=O)C(=O)N[C@H]2C(=O)N[C@H]3C(=O)N[C@H](C(=O)N[C@@H](C(=O)O)c4cc(O)cc(O)c4-c4cc3ccc4O)[C@H](O)c3ccc(c(Cl)c3)Oc3cc2cc(c3O[C@@H]2O[C@H](CO)[C@@H](O)[C@H](O)[C@H]2O[C@H]2C[C@](C)(N)C(O)[C@H](C)O2)Oc2ccc(cc2Cl)[C@H]1O (stereo not given in full) | inactive
19 | Cc1ncc(C[n+]2csc(CCOP(=O)(O)O)c2C)c(N)n1 | inactive
20 | CC[C@@H](C)CCCCC(=O)N[C@@H](CCNCS(=O)(=O)O)C(=O)N[C@H](C(=O)N[C@@H](CCNCS(=O)(=O)O)C(=O)N[C@H]1CCNC(=O)[C@H]([C@@H](C)O)NC(=O)[C@H](CCNCS(=O)(=O)O)NC(=O)[C@H](CCNCS(=O)(=O)O)NC(=O)[C@H](CC(C)C)NC(=O)[C@@H](CC(C)C)NC(=O)[C@H](CCNCS(=O)(=O)O)NC1=O)[C@@H](C)O (X3-[Dab(CH2SO3H)]T[Dab(CH2SO3H)][Dab][Dab(CH2SO3H)][dL]L[Dab(CH2SO3H)][Dab(CH2SO3H)]T; lactam 4-C) | inactive

Row | Compound | Potency
21 | CC(C)(C)C(=O)OCC(=O)[C@H]1CC[C@H]2[C@@H]3CCC4=CC(=O)CC[C@]4(C)[C@H]3CC[C@]12C | inactive
22 | COc1cc(/C=C/C(=O)CC(=O)/C=C/c2ccc(O)c(OC)c2)ccc1O | inactive
23 | CN1[C@@H](CC(=O)c2ccccc2)CCC[C@H]1C[C@H](O)c1ccccc1 | inactive
24 | CC12CCC(C[N+](C)(CCC[N+](C)(C)C)C1)C2(C)C (stereo not given) | inactive
25 | Cc1cc(=O)c(C(=O)N[C@@H](C(=O)N[C@@H]2C(=O)N3C(C(=O)O)=C(CSc4nnnn4C)CS[C@H]23)c2ccc(O)cc2)c[nH]1 | inactive
26 | N#Cc1c(N(CC(=O)O)CC(=O)O)sc(C(=O)O)c1CC(=O)O | inactive
27 | CCOC(=O)Cc1ccc(-c2ccccc2)cc1 | inactive
28 | CNCC(=O)N[C@@H](CCCN=C(N)N)C(=O)N[C@H](C(=O)N[C@@H](Cc1ccc(O)cc1)C(=O)N[C@H](C(=O)N[C@@H](Cc1cnc[nH]1)C(=O)N1CCC[C@H]1C(=O)N[C@@H](C)C(=O)O)C(C)C)C(C)C | inactive
29 | CC1CCCC(C)N1NC(=O)c1ccc(Cl)c(S(N)(=O)=O)c1 (stereo not given) | inactive
30 | CCN(CC)CCOC[C@H]1O[C@@H](O)[C@H](OCCN(CC)CC)[C@@H](O)[C@@H]1O | inactive
31 | CC/C=C\C/C=C\C/C=C\C/C=C\C/C=C\CCCC(=O)O | inactive
32 | CO/N=C(\C(=O)N[C@@H]1C(=O)N2C(C(=O)O)=C(COC(C)=O)CS[C@H]12)c1csc(N)n1 (stereo in doubt) | inactive
33 | CN=C(N)NCCC[C@H](N)C(=O)O | inactive
34 | CCN(CC)C(=O)[C@]1(c2ccccc2)C[C@@H]1CN | inactive
35 | Cc1cccc(C)c1NC(=O)C1CCCCN1C (stereo not given) | inactive
36 | CC(C)(O/N=C(\C(=O)N[C@@H]1C(=O)N2C(C(=O)[O-])=C(C[n+]3ccccc3)CS[C@H]12)c1csc(N)n1)C(=O)O | inactive
37 | O=C(O)C[C@H](O)C[C@H](O)/C=C/c1c(C2CC2)nc2ccccc2c1-c1ccc(F)cc1 | 14.1 µM (active)
38 | O=C(O)c1cc(O)c2c(c1)[C@H]([C@H]1c3cc(C(=O)O)cc(O)c3C(=O)c3c(O[C@@H]4O[C@H](CO)[C@@H](O)[C@H](O)[C@H]4O)cccc31)c1cccc(O[C@@H]3O[C@H](CO)[C@@H](O)[C@H](O)[C@H]3O)c1C2=O | inactive
39 | CCCCCCCCCC(=O)NO | inactive
40 | CC1(C)S[C@@H]2[C@H](NC(=O)[C@@H](NC(=O)N3CCNC3=O)c3ccccc3)C(=O)N2[C@H]1C(=O)O | inactive

— PubChem BioAssay (Tox21)
